# Assay results taken from PubChem BioAssay (EPA / NIEHS).
# Calls of active or inactive are those of the source. The calls were made as follows: active = hit-call score of the fitted dose curve at least 0.9, where 1 is the maximum; inactive = score below 0.9.
# Legend:
# [1] = ATG_GLI_CIS: Attagene CIS-FACTORIAL HepG2 Assay for human Zinc Finger Protein GLI1 (AID 2282945); details: HepG2, Attagene cis-factorial reporter mRNA, GLI element; actives raise or lower the signal
# Outline: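 Transiently transfected HepG2 cells report endogenous transcription factor activity via cis-element-driven reporter units. After 24 h compound exposure, reporter mRNA was measured by RT-PCR with capillary electrophoresis; bidirectional fitting against DMSO baseline.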
# [2] = molecular target: Bile acid receptor (Homo sapiens) (UniProt Q96RI1); assay: ATG_IR1_CIS: Attagene CIS-FACTORIAL HepG2 Assay for human Nuclear Receptor Subfamily 1 Group H Member 4 (NR1H4), IR1 submotif (AID 2282946); details: IR1 reporter transcription, actives raise or lower the signal
# Outline: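 HepG2 cells transiently transfected with multiple cis-promoter-driven reporter units to measure endogenous transcription factor activity; 24 h exposure. Reporter mRNA read by RT-PCR, FAM labelling, HpaI digestion and capillary electrophoresis. Bidirectional fit versus DMSO.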
# [3] = ATG_ISRE_CIS: Attagene CIS-FACTORIAL HepG2 Assay for human Interferon Regulatory Factor 1 (IRF1) binding to an Interferon-Stimulated Response Element (ISRE) (AID 2282948); details: HepG2 ISRE cis-reporter (Attagene), mRNA transcription readout; actives raise or lower the signal
# Outline: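 Transfected HepG2 (multiple reporter transcription units, cis elements) dosed 24 h. RNA → oligo(dT) RT → PCR → 6-FAM primer extension → HpaI → CE. DMSO = negative control/baseline.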
# [4] = ATG_M_32_CIS: Attagene CIS-FACTORIAL HepG2 Assay for M32 Transcription Factor (Internal Marker) (AID 2282949); details: HepG2 Attagene cis-factorial M32 reporter, mRNA; actives raise or lower the signal;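 also: background control marker of the multiplexed CIS panel rather than a real target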
# Outline: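 Internal background marker read-out: RT-PCR/capillary electrophoresis fluorescence of reporter transcripts from transiently transfected HepG2 cells after 24 h chemical exposure. Activity fitted bidirectionally relative to DMSO negative control.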
# [5] = molecular target: Hepatocyte nuclear factor 6 (Homo sapiens) (UniProt Q9UBC0); assay: ATG_HNF6_CIS: Attagene CIS-FACTORIAL HepG2 Assay for human Hepatocyte Nuclear Factor 6 (HNF6) (AID 2282952); details: HepG2 Attagene cis-factorial HNF6 reporter transcription; actives raise or lower the signal
# Outline: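 HepG2 cells transiently transfected with cis-element-driven multiple reporter transcription units, dosed 24 h; reporter mRNA quantified by RT-PCR, FAM primer extension, HpaI digestion and capillary electrophoresis; bidirectional fit versus DMSO baseline.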
# [6] = molecular target: Heat shock factor protein 1 (Homo sapiens) (UniProt Q00613); assay: ATG_HSE_CIS: Attagene CIS-FACTORIAL HepG2 Assay for human Heat Shock Transcription Factor 1 (HSE) (AID 2282953); details: HepG2 HSE cis-reporter, Attagene RNA transcription; actives raise or lower the signal
# Outline: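 HepG2 cells transiently transfected with multiple reporter transcription units under cis-regulatory promoter control, measuring endogenous transcription factor activity. After 24 h chemical exposure, reporter mRNA quantified by RT-PCR, fluorescent labelling, HpaI digestion and capillary electrophoresis; bidirectional fit versus DMSO.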
# [7] = ATG_MRE_CIS: Attagene CIS-FACTORIAL HepG2 Assay for human Metal Responsive Element (MRE) (AID 2282954); details: HepG2 MRE cis-reporter transcription, Attagene multiplex; actives raise or lower the signal
# Outline: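 Fluorescent reporter fragments separated by capillary electrophoresis give mRNA induction for the MRE unit after 24 h treatment of transfected HepG2 cells. Endogenous transcription-factor activity is read; DMSO serves as negative control and baseline.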
# [8] = molecular target: Paired box protein Pax-6 (Homo sapiens) (UniProt P26367); assay: ATG_Pax6_CIS: Attagene CIS-FACTORIAL HepG2 Assay for human Paired Box 6 (PAX6) (AID 2282956); details: HepG2 CIS-FACTORIAL PAX6 reporter transcription, RNA readout; actives raise or lower the signal
# Outline: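 Transient MRTU transfection of HepG2 → compound exposure 24 h → TriZol RNA, oligo(dT) RT → PCR, 6-FAM primer extension, HpaI cut → capillary electrophoresis; activity fitted both directions against DMSO.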
# [9] = ATG_PXRE_CIS: Attagene CIS-FACTORIAL HepG2 Assay for human Pregnane X Receptor Element (PXRE) (AID 2282957); details: HepG2 Attagene CIS-FACTORIAL PXRE reporter, mRNA; actives raise or lower the signal
# Outline: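 HepG2 cells transiently transfected with cis-regulated multiple reporter transcription units; endogenous factor activity measured as reporter mRNA 24 h after dosing. RT-PCR, fluorescent primer extension, HpaI digestion, capillary electrophoresis; bidirectional fit versus DMSO baseline.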
# [10] = ATG_PPRE_CIS: Attagene CIS-FACTORIAL HepG2 Assay for human Peroxisome Proliferator-activated Response Element (PPRE) (AID 2282958); details: HepG2 PPRE cis-element reporter, Attagene transcription factor profiling; actives raise or lower the signal
# Outline: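 Read-out: fluorescent reporter mRNA fragments resolved by capillary electrophoresis after RT-PCR. HepG2 cells carried transiently transfected PPRE-driven cis reporter constructs and were dosed for 24 h; gain or loss of signal fitted relative to DMSO.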
# [11] = ATG_RORE_CIS: Attagene CIS-FACTORIAL HepG2 Assay for human RAR-related Orphan Receptor Element (RORE) (AID 2282959); details: HepG2 Attagene cis-factorial RORE reporter, mRNA; actives raise or lower the signal
# Outline: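 Readout: fluorescent reporter mRNA by RT-PCR plus capillary electrophoresis, 24 h after dosing transfected HepG2 cells. Endogenous transcription factor activity on a cis promoter element is measured. Gain or loss of signal fitted against DMSO.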
# [12] = ATG_Sox_CIS: Attagene CIS-FACTORIAL HepG2 Assay for human SRY-box transcription factor (SOX) (AID 2282960); details: HepG2 Attagene cis-factorial SOX reporter, mRNA; actives raise or lower the signal
# Outline: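 Read-out: fluorescent RT-PCR products of SOX1-linked reporter transcripts resolved by capillary electrophoresis, fitted bidirectionally against DMSO. Transiently transfected HepG2 cells, 24 h after chemical exposure, endogenous transcription factor activity.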
# [13] = molecular target: Transcription factor Sp1 (Homo sapiens) (UniProt P08047); assay: ATG_Sp1_CIS: Attagene CIS-FACTORIAL HepG2 Assay for human Specificity Protein 1 (Sp1) (AID 2282961); details: HepG2 Sp1 cis-reporter transcription, actives raise or lower the signal
# Outline: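 Read-out: fluorescence of 6-FAM-labeled, HpaI-digested RT-PCR products separated by capillary electrophoresis. HepG2 cells carried transfected cis-element reporter units and were exposed to chemicals for 24 h; gain or loss of signal fitted relative to DMSO.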
# [14] = ATG_SREBP_CIS: Attagene CIS-FACTORIAL HepG2 Assay for human Sterol Regulatory Element Binding (SREBP) (AID 2282962); details: HepG2 Attagene cis-factorial SREBP reporter, mRNA; actives raise or lower the signal
# Outline: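 Transfected HepG2 (cis-regulated reporter library, endogenous TFs) → compound 24 h → total RNA → oligo(dT) RT → reporter-specific PCR → FAM primer extension, HpaI cut → CE fluorescence. Fit bidirectional vs DMSO.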
# [15] = molecular target: Signal transducer and activator of transcription 3 (Homo sapiens) (UniProt P40763); assay: ATG_STAT3_CIS: Attagene CIS-FACTORIAL HepG2 Assay for human Signal Transducer and Activator of Transcription 3 (STAT3) (AID 2282963); details: HepG2, Attagene cis-factorial STAT3 reporter transcription; actives raise or lower the signal
# Outline: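 Values derive from bidirectional fits relative to DMSO of reporter mRNA levels, measured by RT-PCR with capillary electrophoresis, in HepG2 cells carrying transiently transfected cis-regulated reporter units and exposed 24 h.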
# [16] = ATG_TA_CIS: Attagene CIS-FACTORIAL HepG2 Assay for human TA Basal Promoter (AID 2282964); details: HepG2 Attagene CIS-factorial TA basal promoter reporter; actives raise or lower the signal
# Outline: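 HepG2 cells transiently transfected with multiplexed cis-promoter reporter units, dosed 24 h. Reporter mRNA measured by RT-PCR, 6-FAM labelling, HpaI digestion and capillary electrophoresis; bidirectional fit versus DMSO baseline, serving as background control.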
# [17] = ATG_GRE_CIS: Attagene CIS-FACTORIAL HepG2 Assay for human Glucocorticoid Response Elements (GRE) (AID 2282947); details: HepG2 GRE cis-reporter, Attagene multiplex mRNA; actives raise or lower the signal
# Outline: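 Endogenous transcription factor activity is read through cis-element reporter constructs transiently transfected into HepG2 cells. After 24 h treatment, labelled RT-PCR products are resolved by capillary electrophoresis; DMSO sets baseline for bidirectional curve fitting.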
# [18] = ATG_M_06_CIS: Attagene CIS-FACTORIAL HepG2 Assay for M06 Transcription Factor (Internal Marker) (AID 2282950); details: HepG2 Attagene CIS-FACTORIAL M06 internal marker reporter; actives raise or lower the signal
# Outline: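 HepG2 cells transiently transfected with cis-regulated multiple reporter transcription units were exposed to chemical for 24 h; reporter mRNA was quantified by RT-PCR, 6-FAM primer labelling, HpaI digestion and capillary electrophoresis, fitted bidirectionally against DMSO.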
# [19] = molecular target: Hypoxia-inducible factor 1-alpha (Homo sapiens) (UniProt Q16665); assay: ATG_HIF1a_CIS: Attagene CIS-FACTORIAL HepG2 Assay for human Hypoxia Inducible Factor 1 (HIF1A) (AID 2282951); details: HepG2 Attagene cis-factorial HIF1a reporter transcription; actives raise or lower the signal
# Outline: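 RT-PCR/capillary electrophoresis fluorescence readout of reporter transcripts from endogenous-TF-driven cis elements in transfected HepG2 cells, 24 h exposure; activity fitted in both directions against DMSO controls.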
# [20] = ATG_PBREM_CIS: Attagene CIS-FACTORIAL HepG2 Assay for human Phenobarbital-responsive Enhancer Module (PBREM) (AID 2282955); details: HepG2 PBREM cis-reporter, Attagene multiplexed transcription; actives raise or lower the signal
# Outline: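 Reporter mRNA read by RT-PCR, 6-FAM primer extension, HpaI digestion and capillary electrophoresis. Transfected HepG2 cells, 24 h compound exposure. Gain or loss of signal fitted bidirectionally relative to DMSO baseline.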
# Sequence of Paired box protein Pax-6 (Homo sapiens) (P26367 whole entry, looked up): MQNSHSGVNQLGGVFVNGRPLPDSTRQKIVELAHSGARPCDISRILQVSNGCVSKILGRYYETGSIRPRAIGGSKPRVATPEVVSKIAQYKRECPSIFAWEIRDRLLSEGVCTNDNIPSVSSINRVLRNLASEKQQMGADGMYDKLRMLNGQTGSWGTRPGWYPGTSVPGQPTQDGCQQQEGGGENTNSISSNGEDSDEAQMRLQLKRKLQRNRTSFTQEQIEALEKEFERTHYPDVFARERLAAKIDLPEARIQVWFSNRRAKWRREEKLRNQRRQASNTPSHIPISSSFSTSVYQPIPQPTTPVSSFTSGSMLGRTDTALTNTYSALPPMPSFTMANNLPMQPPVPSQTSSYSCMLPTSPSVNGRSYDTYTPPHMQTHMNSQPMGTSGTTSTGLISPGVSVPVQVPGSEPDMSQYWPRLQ
# Sequence of Heat shock factor protein 1 (Homo sapiens) (Q00613 whole entry, looked up): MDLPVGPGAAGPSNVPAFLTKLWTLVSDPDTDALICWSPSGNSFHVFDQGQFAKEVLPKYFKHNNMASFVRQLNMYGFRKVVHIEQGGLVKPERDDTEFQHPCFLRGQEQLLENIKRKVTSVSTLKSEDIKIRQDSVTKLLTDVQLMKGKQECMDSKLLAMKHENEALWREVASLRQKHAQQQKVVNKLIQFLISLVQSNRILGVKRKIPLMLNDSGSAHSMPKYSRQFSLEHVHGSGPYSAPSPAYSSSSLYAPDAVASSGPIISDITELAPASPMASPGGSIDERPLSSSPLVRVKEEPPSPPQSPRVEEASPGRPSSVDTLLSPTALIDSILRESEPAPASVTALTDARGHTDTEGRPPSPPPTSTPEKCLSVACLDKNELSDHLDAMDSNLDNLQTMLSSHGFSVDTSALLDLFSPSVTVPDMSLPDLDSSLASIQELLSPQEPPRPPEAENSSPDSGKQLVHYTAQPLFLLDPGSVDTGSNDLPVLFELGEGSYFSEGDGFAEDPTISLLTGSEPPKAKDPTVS
# Sequence of Hepatocyte nuclear factor 6 (Homo sapiens) (Q9UBC0 whole entry, looked up): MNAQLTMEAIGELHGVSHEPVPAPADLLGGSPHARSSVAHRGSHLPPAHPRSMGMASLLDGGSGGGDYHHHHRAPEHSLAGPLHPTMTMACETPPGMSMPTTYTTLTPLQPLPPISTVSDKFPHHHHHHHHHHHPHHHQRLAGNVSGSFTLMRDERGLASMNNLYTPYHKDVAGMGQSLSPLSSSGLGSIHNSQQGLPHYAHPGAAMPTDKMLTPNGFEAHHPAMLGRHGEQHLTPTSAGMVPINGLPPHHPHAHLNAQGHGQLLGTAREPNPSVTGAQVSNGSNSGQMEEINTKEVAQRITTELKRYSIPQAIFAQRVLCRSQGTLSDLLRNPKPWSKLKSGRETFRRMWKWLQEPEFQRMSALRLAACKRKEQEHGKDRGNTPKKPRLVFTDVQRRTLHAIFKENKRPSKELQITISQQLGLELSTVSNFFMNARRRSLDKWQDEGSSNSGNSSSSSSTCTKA
# Sequence of Hypoxia-inducible factor 1-alpha (Homo sapiens) (Q16665 whole entry, looked up): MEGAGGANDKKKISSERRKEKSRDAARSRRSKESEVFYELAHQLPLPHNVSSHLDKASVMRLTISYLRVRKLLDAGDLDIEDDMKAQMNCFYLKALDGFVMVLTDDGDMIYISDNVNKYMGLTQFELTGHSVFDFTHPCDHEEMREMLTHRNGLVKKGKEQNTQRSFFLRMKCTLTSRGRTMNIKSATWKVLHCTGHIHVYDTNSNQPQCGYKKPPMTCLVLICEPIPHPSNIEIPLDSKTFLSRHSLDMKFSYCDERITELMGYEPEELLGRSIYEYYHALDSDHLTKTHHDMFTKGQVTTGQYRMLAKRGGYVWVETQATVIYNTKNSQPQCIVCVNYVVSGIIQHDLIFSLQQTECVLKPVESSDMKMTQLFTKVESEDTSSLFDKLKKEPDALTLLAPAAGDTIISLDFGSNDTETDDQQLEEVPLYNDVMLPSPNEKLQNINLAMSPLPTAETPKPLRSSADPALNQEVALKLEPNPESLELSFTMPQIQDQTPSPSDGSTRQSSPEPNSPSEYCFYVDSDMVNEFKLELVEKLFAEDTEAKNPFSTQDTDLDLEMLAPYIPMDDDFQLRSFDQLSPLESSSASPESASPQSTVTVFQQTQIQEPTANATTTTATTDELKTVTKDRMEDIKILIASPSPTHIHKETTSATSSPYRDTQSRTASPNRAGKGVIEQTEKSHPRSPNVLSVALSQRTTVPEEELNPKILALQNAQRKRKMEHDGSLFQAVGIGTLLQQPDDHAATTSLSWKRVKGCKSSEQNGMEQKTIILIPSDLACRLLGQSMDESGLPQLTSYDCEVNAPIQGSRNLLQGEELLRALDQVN
# Sequence of Signal transducer and activator of transcription 3 (Homo sapiens) (P40763 whole entry, looked up): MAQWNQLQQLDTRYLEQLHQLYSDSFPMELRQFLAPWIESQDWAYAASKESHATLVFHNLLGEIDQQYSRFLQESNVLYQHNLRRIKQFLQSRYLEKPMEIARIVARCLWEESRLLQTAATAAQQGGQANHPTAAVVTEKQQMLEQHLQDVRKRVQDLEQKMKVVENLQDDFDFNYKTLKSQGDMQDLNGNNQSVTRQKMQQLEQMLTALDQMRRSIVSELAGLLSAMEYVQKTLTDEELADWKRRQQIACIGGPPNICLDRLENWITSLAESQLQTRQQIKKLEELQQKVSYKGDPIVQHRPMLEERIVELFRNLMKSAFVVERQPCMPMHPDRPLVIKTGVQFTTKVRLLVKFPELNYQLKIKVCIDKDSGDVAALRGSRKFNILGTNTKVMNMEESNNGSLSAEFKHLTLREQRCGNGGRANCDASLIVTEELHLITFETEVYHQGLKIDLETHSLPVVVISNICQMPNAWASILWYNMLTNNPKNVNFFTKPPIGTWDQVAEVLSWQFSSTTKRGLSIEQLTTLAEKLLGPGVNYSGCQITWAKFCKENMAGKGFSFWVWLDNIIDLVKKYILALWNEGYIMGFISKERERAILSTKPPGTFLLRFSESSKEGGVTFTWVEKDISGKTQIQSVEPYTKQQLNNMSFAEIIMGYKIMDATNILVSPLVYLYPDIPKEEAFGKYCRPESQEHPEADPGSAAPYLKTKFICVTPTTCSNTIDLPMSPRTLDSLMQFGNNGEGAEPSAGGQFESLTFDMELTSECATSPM
# Sequence of Transcription factor Sp1 (Homo sapiens) (P08047 whole entry, looked up): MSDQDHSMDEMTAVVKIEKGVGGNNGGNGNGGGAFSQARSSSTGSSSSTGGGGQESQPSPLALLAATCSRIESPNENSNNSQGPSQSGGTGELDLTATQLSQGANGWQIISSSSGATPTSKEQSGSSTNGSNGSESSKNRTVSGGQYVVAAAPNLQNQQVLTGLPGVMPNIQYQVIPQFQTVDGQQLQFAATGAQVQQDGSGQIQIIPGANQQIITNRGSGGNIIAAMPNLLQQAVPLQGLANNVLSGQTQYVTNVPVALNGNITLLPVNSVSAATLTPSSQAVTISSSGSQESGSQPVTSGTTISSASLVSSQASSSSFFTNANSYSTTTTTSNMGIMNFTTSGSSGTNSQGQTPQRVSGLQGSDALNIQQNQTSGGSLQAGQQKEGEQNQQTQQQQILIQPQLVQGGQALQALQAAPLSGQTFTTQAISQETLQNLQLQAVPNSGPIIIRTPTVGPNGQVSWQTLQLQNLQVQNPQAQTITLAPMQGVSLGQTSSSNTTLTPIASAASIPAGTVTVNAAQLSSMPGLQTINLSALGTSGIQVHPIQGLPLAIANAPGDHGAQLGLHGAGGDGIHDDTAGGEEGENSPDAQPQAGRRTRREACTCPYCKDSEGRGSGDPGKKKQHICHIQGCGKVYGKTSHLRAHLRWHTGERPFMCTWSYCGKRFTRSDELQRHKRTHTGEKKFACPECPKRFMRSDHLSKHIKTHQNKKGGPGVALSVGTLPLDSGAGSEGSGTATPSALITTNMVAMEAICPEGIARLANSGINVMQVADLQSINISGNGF
# Sequence of Bile acid receptor (Homo sapiens) (Q96RI1 whole entry, looked up): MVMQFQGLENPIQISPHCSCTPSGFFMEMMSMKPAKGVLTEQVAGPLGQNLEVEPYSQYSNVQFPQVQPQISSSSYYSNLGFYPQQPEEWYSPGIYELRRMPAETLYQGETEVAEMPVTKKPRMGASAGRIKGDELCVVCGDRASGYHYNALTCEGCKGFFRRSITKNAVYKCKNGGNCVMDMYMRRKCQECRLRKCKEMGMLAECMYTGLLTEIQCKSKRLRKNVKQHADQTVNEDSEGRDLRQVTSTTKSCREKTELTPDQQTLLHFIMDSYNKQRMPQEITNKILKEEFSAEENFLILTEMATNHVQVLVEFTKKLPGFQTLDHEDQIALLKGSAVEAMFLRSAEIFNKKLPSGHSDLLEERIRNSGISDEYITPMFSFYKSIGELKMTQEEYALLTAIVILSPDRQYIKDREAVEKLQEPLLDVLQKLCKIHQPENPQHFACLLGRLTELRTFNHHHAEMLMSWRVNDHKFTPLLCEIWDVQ
smiles,measurement,setting,value
Nc1ccc(S(=O)(=O)c2ccc(N)cc2)cc1,outcome,[1],inactive
same,outcome,[2],inactive
same,outcome,[3],inactive
same,outcome,[4],inactive
same,outcome,[5],inactive
same,outcome,[6],inactive
same,outcome,[7],inactive
same,outcome,[8],inactive
same,outcome,[9],inactive
same,outcome,[10],inactive
same,outcome,[11],inactive
same,outcome,[12],inactive
same,outcome,[13],inactive
same,outcome,[14],inactive
same,outcome,[15],inactive
same,outcome,[16],inactive
CCCCCCOCCO,outcome,[1],inactive
same,outcome,[17],inactive
same,outcome,[3],inactive
same,outcome,[4],inactive
same,outcome,[18],inactive
same,outcome,[19],inactive
same,outcome,[6],inactive
same,outcome,[20],inactive
same,outcome,[8],inactive
same,outcome,[9],inactive
same,outcome,[10],inactive
same,outcome,[12],inactive
same,outcome,[14],inactive
same,outcome,[15],inactive
same,outcome,[16],inactive
NCCO,outcome,[1],inactive
same,outcome,[17],inactive
same,outcome,[3],inactive
same,outcome,[4],inactive
same,outcome,[19],inactive
same,outcome,[5],inactive
same,outcome,[6],inactive
same,outcome,[7],inactive
same,outcome,[8],inactive
same,outcome,[9],inactive
same,outcome,[11],inactive
same,outcome,[12],inactive
same,outcome,[14],inactive
same,outcome,[15],inactive
same,outcome,[16],inactive
O=C(N[C@@H](Cc1ccccc1)[C@@H](O)C(=O)N1C[C@@H](O)[C@@H](O)C1)c1cc2cc(Cl)ccc2[nH]1,outcome,[1],inactive
same,outcome,[17],inactive
same,outcome,[3],inactive
same,outcome,[4],inactive
same,outcome,[18],inactive
same,outcome,[19],inactive
same,outcome,[5],inactive
same,outcome,[6],inactive
same,AC50,[7],100 µM (active)
same,outcome,[8],inactive
same,outcome,[9],inactive
same,outcome,[10],inactive
same,outcome,[11],inactive
same,outcome,[12],inactive
same,outcome,[14],inactive
same,outcome,[15],inactive
same,AC50,[16],128 µM (active)
CC(=O)OCCOCCOCCOC(C)=O,outcome,[1],inactive
same,outcome,[2],inactive
same,outcome,[3],inactive
same,outcome,[4],inactive
same,AC50,[19],39.4 µM (active)
same,outcome,[5],inactive
same,outcome,[6],inactive
same,outcome,[7],inactive
same,outcome,[20],inactive
same,outcome,[8],inactive
same,outcome,[9],inactive
same,outcome,[10],inactive
same,outcome,[11],inactive
same,outcome,[12],inactive
same,outcome,[14],inactive
same,outcome,[15],inactive
same,outcome,[16],inactive
C1CCC(SSC2CCCCC2)CC1,outcome,[1],inactive
same,outcome,[17],inactive
same,outcome,[3],inactive
same,outcome,[4],inactive
same,outcome,[18],inactive
same,outcome,[19],inactive
same,outcome,[5],inactive
same,outcome,[6],inactive
same,outcome,[7],inactive
same,outcome,[20],inactive
same,outcome,[8],inactive
same,outcome,[9],inactive
same,outcome,[10],inactive
same,outcome,[11],inactive
same,outcome,[12],inactive
same,AC50,[13],158 µM (active)
same,AC50,[14],100 µM (active)
same,outcome,[15],inactive
same,outcome,[16],inactive
O=C(OCCCCCOC(=O)c1ccccc1)c1ccccc1,outcome,[1],inactive
same,outcome,[17],inactive
same,outcome,[3],inactive
same,outcome,[4],inactive
same,AC50,[19],26.3 µM (active)
same,outcome,[6],inactive
same,outcome,[20],inactive
same,outcome,[8],inactive
same,outcome,[9],inactive
same,outcome,[10],inactive
same,outcome,[11],inactive
same,outcome,[12],inactive
same,outcome,[14],inactive
same,outcome,[15],inactive
same,outcome,[16],inactive
CCCCCCCC=O,outcome,[1],inactive
same,outcome,[3],inactive
same,outcome,[4],inactive
same,outcome,[19],inactive
same,outcome,[5],inactive
same,outcome,[6],inactive
same,outcome,[8],inactive
same,outcome,[9],inactive
same,outcome,[11],inactive
same,outcome,[12],inactive
same,outcome,[13],inactive
same,outcome,[14],inactive
same,AC50,[15],37.7 µM (active)
same,outcome,[16],inactive
